# Laboratory results: PubChem BioAssay (NCATS)
# Inconclusive results are not listed. The source made the active and inactive calls. Calls come from the whole dose curve; as a rule, active = well fitted curve in the direction sought with a large enough effect; inconclusive = small, poorly fitted or top-dose-only effect, or another doubt; inactive = no such curve, though single readings can be large or run the other way. Starred links: 1 amine or outer side, 2 acyl side, 3 side chain; linkers in the order of their positions; H or OH if unused. Positions of bridges follow the written chain, without caps; N, C: chain ends. Non-standard residues stand in square brackets, D forms with d. Residues, ends and D or L forms follow the SMILES beside them. ξ: configuration not given here. *: point of attachment. X3 = C[C@@H](Oc1ccc([C@H](N[*:1])C(=O)[*:2])cc1)[C@]1(/C=C\C(=O)[*:3])CO1; d(aIle) = CC[C@H](C)[C@@H](N)C(=O)O; X2 = CC(C)[C@@H](O)C(C)C(=O)*; ξNMeF = CNC(Cc1ccccc1)C(=O)O; ξT = CC(O)C(N)C(=O)O; ξS = NC(CO)C(=O)O
# Assay: qHTS for inhibitors of Wild type Zika virus screened against the NCATS CANVASS Library (AID 1347396);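 for activity change, negative = antiviral: ATP luminescence of surviving cells so rescue from viral cell killing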
# Settings: Vero cells, Zika virus CPE, CellTiter-Glo, 72 h; series mostly up to 45.9 µM; activity change, negative = antiviral: at the top concentration
# Description: Natural products and their derivatives continue to be wellsprings of nascent therapeutic potential. However, many laboratories have limited resources for biological evaluation, leaving their previously isolated or synthesized compounds largely or completely untested. To address this issue, the Canvass library of natural products was assembled (https://tripod.nih.gov/canvass), in collaboration with academic and industry researchers, for quantitative high-throughput screening (qHTS) across a diverse set of cell-based and biochemical assays. The pure (>85% purity by liquid chromatography/mass spectrometry [LC/MS]) Canvass library of 346 natural products were submitted by 45 academic laboratories and companies around the world. We collected pure natural products to circumvent deconvolution and structure elucidation due to time and resource limitations. The library was formatted into 1536-well plates and evaluated in 50 qHTS (in an 11-pnt concentration series) bioassays with broad scope of disease-relevant mechanisms. The resulting data set from 50 different assays was then systematically analyzed to identify overall trends and specific natural products with interesting biological activities. Reported herein are the results of each individual qHTS and their corresponding assay protocol. Vero cells were infected with wild type Zika virus and at 72 hours post-infection viral cytotoxicity was assayed using CellTiter Glo. National Center for Advancing Translational Sciences (NCATS), Rockville, MD National Institute of Health (NIH), Bethesda, Maryland
# Zika virus infection assay protocol: 1. In a white-solid bottom 1536-well tissue culture plate (Corning 7494), 3 uL of Vero 766 cells derived (African Green Monkey) were dispensed using a Multidrop Combi (Thermo Fisher Scientific) at a final concentration of 1000 cells / well. 2. The assay plates were incubated overnight at 37C, 5% CO2, 95% humidity to acclimate and attach. 3. […] of compounds (in DMSO; columns 5-48) were pin transferred into the assay plates using the Kalypsis pin tool (Wako USA) equipped with a 1536-well pin heads. This yields a final concentration range of 0.001 - 77 uM. 4. In a biosafety cabinet, the desired MOI Zika virus was calculated and 2 uL of 2.5x Zika virus was dispensed into columns 1, 2 and 5 - 48 using the Multidrop Combi dispenser. Two microliters of media + vehicle was dispensed into columns 3 and 4 as positive controls (no infection, 100% inhibition). The assay plates were sealed with breathable film. 5. The assay plates were incubated for 72 hours at 37C, 5% CO2, 95% humidity. 6. In a biosafety cabinet, the seals were removed by Xpeel Automated Plate Seal Remover (Brooks Life Sciences) and 2.5 uL of CellTiter Glo reagent (Promega) was dispensed into the wells (columns 1 - 48, rows 1 - 32). 7. Luminescence signal was obtained via the ViewLux plate reader (Perkin Elmer) using the clear emission filter and 1x binning, 2 seconds exposure settings.
# % is set by controls: 0 for no effect and ±100 for the full control effect; potency is the fitted concentration of half-maximal effect.
Structure (SMILES),"activity change, negative = antiviral",Potency
CO[C@H]1[C@H](O[C@H]2CC[C@]3(C=O)[C@H]4CC[C@]5(C)[C@@H](C6=CC(=O)OC6)CC[C@]5(O)[C@@H]4CC[C@]3(O)C2)O[C@H](C)[C@H](O)[C@@H]1OC,-4.42% (inactive),–
C[C@]12CCC3[C@@H](CC[C@@H]4C[C@@H](O)CC[C@]34CO)[C@@]1(O)CC[C@@H]2C1=CC(=O)OC1 (stereo partly specified),-13.3% (inactive),–
c1ccc2nc3c(cc2c1)[nH]c1ccccc13,-2.37% (inactive),–
CC[C@H]1CN2CCc3c([nH]c4cccc(OC)c34)[C@@H]2C[C@@H]1/C(=C\OC)C(=O)OC,-19.6% (inactive),–
CCC(=O)N[C@@H](C[C@H](C)C(Cl)(Cl)Cl)C(=O)N1C(=O)C=C(OC)[C@@H]1C[C@H](C)C(Cl)Cl,7.6% (inactive),–
CCCC[C@@H]1CC[C@H]2CCCC(CCCO)N12 (stereo partly specified),0.785% (inactive),–
C=CC(C)(C)[C@@]12C[C@H]3C(=O)N/C(=C/c4cnc[nH]4)C(=O)N3[C@@H]1Nc1ccccc12,0.647% (inactive),–
C/C=C(\C)C(=O)O[C@@H]1[C@@H](O)[C@@H]2O[C@H]3[C@H](O[C@@H](CCCCC)CCCCCCC(=O)CCC(=O)OC[C@@H](O2)[C@H]1OC(=O)/C=C/c1ccccc1)O[C@H](C)[C@H](OC(C)=O)[C@@H]3O,80.7% (inactive),–
CC[C@@H]1CN2CCC3(Nc4cccc(OC)c4C3=O)[C@@H]2C[C@@H]1/C(=C\OC)C(=O)OC (stereo partly specified),-6.67% (inactive),–
C[N+](C)(C)CCc1c[nH]c2ccccc12,1.52% (inactive),–
C=C[C@H]1CN2CCc3c([nH]c4cccc(OC)c34)[C@@H]2C[C@@H]1/C(=C\OC)C(=O)OC,-7.33% (inactive),–
C/C(=C\[C@H](C)C(=O)C[C@H](O)CC1CC(=O)NC(=O)C1)[C@@H]1OC(=O)/C=C/CC/C=C/C=C/[C@@H]1C,-29.7% (inactive),–
C/C=C1/CN2CC[C@]34C(=C(C(=O)OC)[C@H]1C[C@H]23)Nc1ccccc14,14.1% (inactive),–
C[C@]12CC(O)C3[C@@H](CC[C@@H]4C[C@@H](O)CC[C@]34CO)[C@@]1(O)CC[C@@H]2C1=CC(=O)OC1 (stereo partly specified),-13% (inactive),–
CCCCC1CC[C@H]2CCCC(CCC)N12 (stereo partly specified),-17.2% (inactive),–
CO[C@@]12c3c(C)cc(O)c4c(=O)occ(c34)C(=O)[C@@H]1[C@]13COC(=O)c4c(O)cc(C)c(c41)C(=O)[C@H]2[C@@H]3OC(C)=O,7.75% (inactive),–

Structure (SMILES),"activity change, negative = antiviral",Potency
CCCC[C@@H](C)/C=C1/CN2CCC[C@H]2[C@@](C)(O)[C@@H]1O,-0.215% (inactive),–
C/C=C1/CN2CC[C@@]34c5ccccc5N(C)[C@@H]3[C@@H]2C[C@@H]1[C@H]4C(=O)OC,3.92% (inactive),–
CO[C@@H](/C=C/CC/C=C/C(=O)O)[C@@H](O)[C@H](C)/C=C(\C)[C@H](O)[C@H](C)C(=O)CCCC1CC(=O)NC(=O)C1,-3.51% (inactive),–
CC[C@]12C=CCN3CC[C@]4(C(=C(C(=O)OC)C1)Nc1ccccc14)[C@@H]32,-13.6% (inactive),–
C=CC(C)(C)[C@@]12C[C@H]3C(=O)N/C(=C\c4cnc[nH]4)C(=O)N3[C@@H]1Nc1ccccc12,10.3% (inactive),–
CC(C)CC1C(=O)O[C@H](C(C)C)C(=O)N(C)C(CC(C)C)C(=O)O[C@@H](C(C)C)C(=O)N(C)C(CC(C)C)C(=O)O[C@H](C(C)C)C(=O)N(C)C(CC(C)C)C(=O)O[C@@H](C(C)C)C(=O)N1C (stereo partly specified),–,14.7 µM (active)
C[C@]12CC(O)C3[C@@H](CCC4C[C@@H](O)CC[C@@]43CO)[C@@]1(O)CC[C@@H]2C1=CC(=O)OC1 (stereo partly specified),-4.09% (inactive),–
CC[C@@H]1CN2CCc3c([nH]c4cccc(OC)c34)[C@@H]2C[C@@H]1/C(=C\OC)C(=O)OC,11% (inactive),–
CO[C@H]1C[C@H](O[C@H]2[C@@H](O)C[C@H](O[C@H]3CC[C@]4(C=O)[C@H]5CC[C@]6(C)C(C7=CC(=O)OC7)CC[C@]6(O)[C@@H]5CC[C@]4(O)C3)O[C@@H]2C)O[C@H](C)[C@H]1O[C@H]1C[C@@H](OC)[C@@H](O[C@@H]2O[C@H](CO)[C@@H](O)[C@H](O)[C@H]2O)[C@@H](C)O1 (stereo partly specified),6.14% (inactive),–
C=C[C@]12C=CCN3CC[C@@]4(c5ccccc5NC(=O)[C@@H]4C1)[C@@H]32,11.2% (inactive),–
CC[C@H](C)[C@H]1NC(=O)[C@@H](NC(=O)C(C)[C@H](O)C(C)C)[C@@H](C)OC(=O)C2COC(=O)CNC(=O)/C=C\[C@]3(CO3)[C@@H](C)Oc3ccc(cc3)[C@H](NC1=O)C(=O)N(C)C(Cc1ccccc1)C(=O)NC(C(C)O)C(=O)N2 (stereo partly specified) (X2-T[d(aIle)][X3][ξNMeF][ξT][ξS]; ester 1-C; linker 3-6 via G),-6.57% [at 27.4 µM] (inactive),–
O[C@H]1C=C[C@@]23CCN(Cc4cc5c(cc42)OCO5)[C@@H]3C1,-4.71% (inactive),–
COC1C(O)C(C)OC(OC2C(Oc3cccc4c(O)c5c(=O)oc6ccc(C)c7c(=O)oc(c34)c5c67)OC(C)C(O)C2O)C1O (stereo unspecified),-11.4% (inactive),–
COC1=C(C2=C(OC)C(=O)c3cc4c(c(O)c3C2=O)C(=O)O[C@H](C)C4)C(=O)c2c(cc3c(c2O)C(=O)O[C@H](C)C3)C1=O,-1.42% [at 15.3 µM] (inactive),–
C1=C2CCCN[C@H]2C2CC1[C@H]1CCCCN1C2 (stereo partly specified),13.1% (inactive),–
